Laboratory results reported in PubChem BioAssay (NCATS).
“And” between values parts separate entries of the source, which are not always exact repeats. Identical values can stand only once. Records with an inconclusive call do not appear. A call without a number means that no potency is given here. More than one record can exist for a structure, and the calls need not agree. The source made the active and inactive calls. Unless noted, calls come from the whole dose curve; as a rule, active = well fitted curve in the direction sought with a large enough effect; inconclusive = small, poorly fitted or top-dose-only effect, or another doubt; inactive = no such curve, though single readings can be large; an effect the other way counts as inactive or inconclusive.

What was measured:
[1] = Cytometric Cell-Based qHTS for Inhibitors of the mTORC1 Signaling Pathway in MEF (Tsc2-/-, p53-/-) Cells (AID 2660); note: potency is the fitted concentration of half-maximal effect
In short: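 Cells are plated, treated with compound for 24 hrs at 37 degree Celsius, then fixed, blocked and immunostained for phospho-rpS6 Ser235/236. Propidium iodide counterstain follows. Per-well % positive cells is derived from the PI-normalized phospho-S6 signal.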

[2] = High Content Imaging Cell-Based qHTS for Inhibitors of the mTORC1 Signaling Pathway in MEF (Tsc2-/-, p53-/-) Cells (AID 2666);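 note: percent of cells scored positive for phospho-rpS6 Ser235/236 immunostaining by imaging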; note: potency is the fitted concentration of half-maximal effect
In short: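 Cells were plated, dosed with compound after 24 hrs, and incubated another 24 hrs at 37 degree Celsius. Fixed cells were immunostained for phospho-rpS6 Ser235/236 and counterstained, and the normalized signal was scored as % active cells against rapamycin and DMSO controls.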

[3] = High Content Imaging Cell-Based qHTS for Inhibitors of the mTORC1 Signaling Pathway in MEF Cells (AID 2667); note: potency is the fitted concentration of half-maximal effect
In short: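 Immunofluorescence for rpS6 phosphorylation in MEFs of Tsc2-/-, p53-/- background rescued with WT Tsc2. Compound exposure lasted 24 hrs. Inhibition was scored against rapamycin-treated control wells.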

[4] = molecular target: Ubiquitin carboxyl-terminal hydrolase 2 (Homo sapiens) (UniProt O75604); assay: qHTS Validation Assay for Inhibitors of Ubiquitin-specific Protease USP2a Using CHOP2 as the Reporter (AID 463106)
Ubiquitin carboxyl-terminal hydrolase 2 (Homo sapiens), sequence (O75604 whole entry, looked up): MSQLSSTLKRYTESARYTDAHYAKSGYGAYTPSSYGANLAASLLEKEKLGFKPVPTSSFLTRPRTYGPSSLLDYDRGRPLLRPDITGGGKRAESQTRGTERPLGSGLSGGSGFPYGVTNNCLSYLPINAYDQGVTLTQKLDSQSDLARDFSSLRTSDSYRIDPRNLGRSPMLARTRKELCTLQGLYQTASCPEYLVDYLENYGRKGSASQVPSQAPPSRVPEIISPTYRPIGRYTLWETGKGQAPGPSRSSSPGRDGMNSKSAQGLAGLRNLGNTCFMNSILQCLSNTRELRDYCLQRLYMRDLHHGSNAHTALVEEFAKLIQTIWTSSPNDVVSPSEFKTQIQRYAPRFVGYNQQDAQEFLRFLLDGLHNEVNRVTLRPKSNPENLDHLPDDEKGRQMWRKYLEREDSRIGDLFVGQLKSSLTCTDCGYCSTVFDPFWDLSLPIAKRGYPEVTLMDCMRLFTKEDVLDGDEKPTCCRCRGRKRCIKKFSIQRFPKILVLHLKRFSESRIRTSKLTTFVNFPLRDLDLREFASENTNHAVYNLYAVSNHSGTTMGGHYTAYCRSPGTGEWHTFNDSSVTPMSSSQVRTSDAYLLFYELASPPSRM
In short: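 10nM USP2 core + cpd, 30min RT; add 25nM Ub-CHOP2/25nM substrate; 60min RT; FI 485/531nm. Buffer Tris pH 8.0, CaCl2, BME, CHAPS. Norm. to NEM = 100% inhibition; time-zero read flags fluorescent artifacts.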

[5] = molecular target: DNA polymerase III PolC-type (Bacillus subtilis (strain 168)) (UniProt P13267); assay: qHTS Validation Assay for the Inhibitors of DNA Replication in Gram-Positive Bacteria (AID 485295); note: potency is the fitted concentration of half-maximal effect
DNA polymerase III PolC-type (Bacillus subtilis (strain 168)), sequence (P13267 whole entry, looked up): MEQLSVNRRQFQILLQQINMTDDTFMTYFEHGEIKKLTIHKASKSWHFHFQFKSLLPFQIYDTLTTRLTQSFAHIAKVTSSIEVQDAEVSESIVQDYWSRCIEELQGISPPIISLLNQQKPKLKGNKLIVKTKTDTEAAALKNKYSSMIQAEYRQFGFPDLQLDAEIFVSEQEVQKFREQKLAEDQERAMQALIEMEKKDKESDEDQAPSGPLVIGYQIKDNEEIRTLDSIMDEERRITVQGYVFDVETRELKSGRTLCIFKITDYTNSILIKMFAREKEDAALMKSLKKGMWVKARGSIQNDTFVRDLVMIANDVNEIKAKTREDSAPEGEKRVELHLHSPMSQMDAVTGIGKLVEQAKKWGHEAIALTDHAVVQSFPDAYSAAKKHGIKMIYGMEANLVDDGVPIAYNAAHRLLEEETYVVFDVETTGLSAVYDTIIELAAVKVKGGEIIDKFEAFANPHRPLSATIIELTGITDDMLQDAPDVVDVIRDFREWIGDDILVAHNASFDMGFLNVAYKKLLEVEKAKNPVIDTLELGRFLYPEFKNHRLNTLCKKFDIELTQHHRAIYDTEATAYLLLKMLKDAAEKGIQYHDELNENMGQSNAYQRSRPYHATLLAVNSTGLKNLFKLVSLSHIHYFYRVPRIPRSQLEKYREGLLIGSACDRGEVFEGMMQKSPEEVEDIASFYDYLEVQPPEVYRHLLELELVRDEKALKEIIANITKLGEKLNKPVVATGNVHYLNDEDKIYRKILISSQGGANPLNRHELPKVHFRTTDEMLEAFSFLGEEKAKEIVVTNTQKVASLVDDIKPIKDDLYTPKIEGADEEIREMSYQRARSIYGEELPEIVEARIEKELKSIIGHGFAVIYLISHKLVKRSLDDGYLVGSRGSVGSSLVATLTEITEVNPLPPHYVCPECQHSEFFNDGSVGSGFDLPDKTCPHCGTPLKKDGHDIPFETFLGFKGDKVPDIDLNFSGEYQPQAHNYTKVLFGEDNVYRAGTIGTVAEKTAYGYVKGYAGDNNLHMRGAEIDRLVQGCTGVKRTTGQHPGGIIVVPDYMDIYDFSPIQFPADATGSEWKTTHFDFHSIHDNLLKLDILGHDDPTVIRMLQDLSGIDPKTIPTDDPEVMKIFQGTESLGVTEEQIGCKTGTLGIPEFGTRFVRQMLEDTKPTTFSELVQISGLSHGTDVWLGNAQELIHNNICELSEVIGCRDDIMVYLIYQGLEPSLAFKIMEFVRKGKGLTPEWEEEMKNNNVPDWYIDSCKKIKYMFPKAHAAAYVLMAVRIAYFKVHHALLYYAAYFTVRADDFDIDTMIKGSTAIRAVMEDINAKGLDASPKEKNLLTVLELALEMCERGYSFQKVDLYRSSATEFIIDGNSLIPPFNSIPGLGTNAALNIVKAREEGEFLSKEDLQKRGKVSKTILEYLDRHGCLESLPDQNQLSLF
In short: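 Primed replication of single-stranded M13Gori by a four-protein B. subtilis holoenzyme is measured at room temperature. Double-stranded product is quantified by PicoGreen fluorescence after an EDTA stop; inhibition is scaled between DMSO and EDTA controls.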

[6] = molecular target: Tumor susceptibility gene 101 protein (Homo sapiens) (UniProt Q99816); assay: qHTS Validation Assay for Iinhibitors of HIV-1 Budding by Blocking the Interaction of PTAP/TSG101 (AID 485342; calls by dose curve)
Tumor susceptibility gene 101 protein (Homo sapiens), sequence (Q99816 whole entry, looked up, the tested form may be a part): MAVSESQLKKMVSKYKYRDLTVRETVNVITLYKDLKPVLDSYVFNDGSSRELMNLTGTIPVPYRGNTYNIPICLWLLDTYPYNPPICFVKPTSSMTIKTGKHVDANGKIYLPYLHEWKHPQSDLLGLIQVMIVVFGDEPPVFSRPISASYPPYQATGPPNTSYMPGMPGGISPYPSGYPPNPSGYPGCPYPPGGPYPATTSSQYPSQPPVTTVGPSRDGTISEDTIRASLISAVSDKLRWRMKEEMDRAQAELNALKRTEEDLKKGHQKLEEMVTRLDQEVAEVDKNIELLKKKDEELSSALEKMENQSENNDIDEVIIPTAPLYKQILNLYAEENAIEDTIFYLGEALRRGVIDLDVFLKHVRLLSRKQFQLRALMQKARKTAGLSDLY
In short: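 Fluorescence anisotropy measured PTAP-Tsg101 interaction. Final concentrations were 10 uM protein domain and 50 nM labeled peptide, equilibrated 20 min at room temperature.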

[7] = molecular target: Beta-2 adrenergic receptor (Homo sapiens) (UniProt P07550); assay: qHTS validation assay of beta-arrestin-biased ligands of beta2-adrenergic receptor (AID 485366)
Beta-2 adrenergic receptor (Homo sapiens), sequence (P07550 whole entry, looked up): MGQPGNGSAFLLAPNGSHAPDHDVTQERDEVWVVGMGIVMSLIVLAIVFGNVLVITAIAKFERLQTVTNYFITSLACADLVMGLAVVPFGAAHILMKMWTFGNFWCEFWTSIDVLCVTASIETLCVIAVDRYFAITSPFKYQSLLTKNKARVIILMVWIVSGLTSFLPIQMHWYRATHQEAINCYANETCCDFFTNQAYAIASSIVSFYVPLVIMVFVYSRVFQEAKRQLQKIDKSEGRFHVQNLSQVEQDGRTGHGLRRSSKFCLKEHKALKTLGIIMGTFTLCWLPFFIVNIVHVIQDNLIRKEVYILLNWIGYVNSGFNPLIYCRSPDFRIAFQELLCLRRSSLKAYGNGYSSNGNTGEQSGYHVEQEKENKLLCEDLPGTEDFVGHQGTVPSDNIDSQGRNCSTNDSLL
In short: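 Values derive from curve-fitted %Activity of a luminescent beta-arrestin recruitment reporter; compounds tested up to 46 microM on Tango cells for 18 hr at 37 degrees C, 5% CO2.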

[8] = molecular target: ATP-dependent 6-phosphofructokinase (Trypanosoma brucei brucei) (UniProt O15648); assay: qHTS Validation Assay to Find Inhibitors of T. brucei phosphofructokinase (AID 485368); note: potency is the fitted concentration of half-maximal effect
ATP-dependent 6-phosphofructokinase (Trypanosoma brucei brucei), sequence (O15648 whole entry, looked up): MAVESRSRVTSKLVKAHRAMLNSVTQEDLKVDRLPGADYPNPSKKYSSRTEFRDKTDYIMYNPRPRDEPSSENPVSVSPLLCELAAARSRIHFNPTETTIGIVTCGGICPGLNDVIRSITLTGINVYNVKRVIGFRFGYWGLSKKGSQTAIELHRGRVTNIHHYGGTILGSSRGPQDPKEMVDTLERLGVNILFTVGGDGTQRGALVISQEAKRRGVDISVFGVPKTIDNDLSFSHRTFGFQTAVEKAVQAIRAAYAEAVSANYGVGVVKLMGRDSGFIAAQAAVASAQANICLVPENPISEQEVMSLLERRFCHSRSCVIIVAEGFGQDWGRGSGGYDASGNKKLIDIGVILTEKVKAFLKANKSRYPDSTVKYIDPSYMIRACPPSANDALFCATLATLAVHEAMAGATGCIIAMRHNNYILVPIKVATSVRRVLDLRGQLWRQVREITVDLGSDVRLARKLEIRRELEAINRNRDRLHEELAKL
In short: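 Enzyme reaction in triethanolamine buffer pH 8.0 with 5 mM MgCl2, 0.01% Tween20 and 0.1% BSA; PFK 1.25 nM, F6P 0.5 mM, ATP 0.1 mM, 45 min RT. ADP quantified by ADP-Glo.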

[9] = molecular target: Thioredoxin reductase 1, cytoplasmic (Rattus norvegicus) (UniProt O89049); assay: qHTS Assay for Substrates of Mammalian Selenoprotein Thioredoxin Reductase 1 (TrxR1) (AID 488772);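 note: NADPH fluorescence in the first read after selenite addition and not the 8 min delta; series mostly up to about 57 µM; a drop in NADPH fluorescence below the no-compound background marks a TrxR1 substrate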
Thioredoxin reductase 1, cytoplasmic (Rattus norvegicus), sequence (O89049 whole entry, looked up): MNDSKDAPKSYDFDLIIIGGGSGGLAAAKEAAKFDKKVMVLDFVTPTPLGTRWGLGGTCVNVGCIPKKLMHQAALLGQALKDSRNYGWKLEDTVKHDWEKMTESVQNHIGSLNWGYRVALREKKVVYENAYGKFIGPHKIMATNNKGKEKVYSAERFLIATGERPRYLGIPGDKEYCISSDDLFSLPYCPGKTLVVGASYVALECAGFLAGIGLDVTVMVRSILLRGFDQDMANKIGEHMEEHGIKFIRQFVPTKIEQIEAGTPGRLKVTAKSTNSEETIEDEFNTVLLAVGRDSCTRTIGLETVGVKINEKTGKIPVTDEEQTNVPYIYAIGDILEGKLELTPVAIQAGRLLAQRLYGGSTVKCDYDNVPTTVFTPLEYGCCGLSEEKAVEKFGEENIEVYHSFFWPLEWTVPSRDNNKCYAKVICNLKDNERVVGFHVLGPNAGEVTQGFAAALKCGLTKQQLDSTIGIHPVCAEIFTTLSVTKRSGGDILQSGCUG
In short: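 Quantitative HTS in Tris-HCl buffer at pH 7.5 with EDTA and Tween-20, using rat TrxR1, 400 uM NADPH and 400 uM selenite (final). A fall in initial NADPH fluorescence relative to background marked substrate behaviour.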

[10] = molecular target: Thioredoxin reductase 1, cytoplasmic (Rattus norvegicus) (UniProt O89049); assay: qHTS Assay for Inhibitors of Mammalian Selenoprotein Thioredoxin Reductase 1 (TrxR1) (AID 488773); details: Potency: inhibition; note: nearly all actives have a fitted effect of over 40% in size; note: potency is the fitted concentration of half-maximal effect
In short: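 Steps: enzyme (90 nM) plus NADPH (400 uM final), 5 min at ~22 deg C; compound added, 15 min; selenite (400 uM final) added; fluorescence followed for 8 min. Concentration-response curves derived from the normalized delta values.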

[11] = Cytometry Cell-Based qHTS for Inhibitors of the mTORC1 Signaling Pathway in MEF cells (AID 2668); note: potency is the fitted concentration of half-maximal effect
In short: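 Pathway inhibition in WT Tsc2-rescued Tsc2-/-, p53-/- MEFs is measured as the Alexa-488 phospho-rpS6 to propidium iodide intensity ratio after 24 hrs of compound at 37 degree Celsius. PI-stained cell number gives viability.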

[12] = Validation screen for inhibitors of Lassa infection (AID 463096; calls by dose curve; note: potency is the fitted concentration of half-maximal effect)
[13] = Validation screen for small molecules that induce DNA re-replication in MCF 10A normal breast cells (AID 463097); note: nearly all actives have a fitted effect of over 60% in size; note: potency is the fitted concentration of half-maximal effect
In short: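 DNA re-replication was detected as a rise in nuclei with elevated Hoechst fluorescence after a 48 hr compound exposure of MCF 10A cells at 37 C.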

[14] = qHTS Validation Assay to Find Inhibitors of Chronic Active B-Cell Receptor Signaling (AID 485345; active = well fitted curve in the direction sought with a large enough effect in the main read-out, with a control signal flat, not every such curve was filed as active)
In short: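 Read-out: ratio of filter-corrected green (IkappaBalpha fusion) to red (native) luciferase signal in doxycycline-induced TMD8 cells after 4 h at 37C. Titration spanned 46 uM–3 nM; Data were normalised to basal cells and 10 uM MG-132 wells.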

[15] = Quantitative high throughput screen for delayed death inhibitors of the malarial parasite plastid, 96 hour incubation (AID 488745); note: nearly all actives have a fitted effect of over 70% in size; note: potency is the fitted concentration of half-maximal effect
In short: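 Infected erythrocytes were added to compound in Albumax-supplemented RPMI 1640 at 0.1% parasitemia and 2% hematocrit (final), incubated 96 h at 37 C under 5% CO2, then luciferase reagent was added and luminescence measured.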

[16] = Quantitative high throughput screen for delayed death inhibitors of the malarial parasite plastid, 48 hour incubation (AID 488752); note: nearly all actives have a fitted effect of over 65% in size; note: potency is the fitted concentration of half-maximal effect
In short: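 Readout is firefly luciferase luminescence from a reporter integrated into the parasite genome, with lower signal taken as inhibited growth. Infected red cells (0.1% parasitemia, 2% hematocrit final) are cultured with compound for one 48 h cycle at 37 C.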

[17] = molecular target: Flap endonuclease 1 (Homo sapiens) (UniProt P39748); assay: qHTS Validation Assay for the Inhibitors of Human Flap endonuclease 1 (FEN1) (AID 488816); note: potency is the fitted concentration of half-maximal effect
In short: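 Readings taken at 0 and 15 min after starting the reaction with 50 nM (final) substrate supplied the signal. Compounds had first sat with 10 nM FEN1 reagent for 15 min at room temperature. Values come from Hill-equation concentration-response fits.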

[18] = molecular target: M-phase phosphoprotein 8 (Homo sapiens) (UniProt Q99549); assay: qHTS Validation Assay for Inhibitors for MPP8 Chromodomain Interactions with Methylated Histone Tails (AID 488949); note: nearly all actives have a fitted effect of over 55% in size; note: potency is the fitted concentration of half-maximal effect
M-phase phosphoprotein 8 (Homo sapiens), sequence (Q99549 whole entry, looked up): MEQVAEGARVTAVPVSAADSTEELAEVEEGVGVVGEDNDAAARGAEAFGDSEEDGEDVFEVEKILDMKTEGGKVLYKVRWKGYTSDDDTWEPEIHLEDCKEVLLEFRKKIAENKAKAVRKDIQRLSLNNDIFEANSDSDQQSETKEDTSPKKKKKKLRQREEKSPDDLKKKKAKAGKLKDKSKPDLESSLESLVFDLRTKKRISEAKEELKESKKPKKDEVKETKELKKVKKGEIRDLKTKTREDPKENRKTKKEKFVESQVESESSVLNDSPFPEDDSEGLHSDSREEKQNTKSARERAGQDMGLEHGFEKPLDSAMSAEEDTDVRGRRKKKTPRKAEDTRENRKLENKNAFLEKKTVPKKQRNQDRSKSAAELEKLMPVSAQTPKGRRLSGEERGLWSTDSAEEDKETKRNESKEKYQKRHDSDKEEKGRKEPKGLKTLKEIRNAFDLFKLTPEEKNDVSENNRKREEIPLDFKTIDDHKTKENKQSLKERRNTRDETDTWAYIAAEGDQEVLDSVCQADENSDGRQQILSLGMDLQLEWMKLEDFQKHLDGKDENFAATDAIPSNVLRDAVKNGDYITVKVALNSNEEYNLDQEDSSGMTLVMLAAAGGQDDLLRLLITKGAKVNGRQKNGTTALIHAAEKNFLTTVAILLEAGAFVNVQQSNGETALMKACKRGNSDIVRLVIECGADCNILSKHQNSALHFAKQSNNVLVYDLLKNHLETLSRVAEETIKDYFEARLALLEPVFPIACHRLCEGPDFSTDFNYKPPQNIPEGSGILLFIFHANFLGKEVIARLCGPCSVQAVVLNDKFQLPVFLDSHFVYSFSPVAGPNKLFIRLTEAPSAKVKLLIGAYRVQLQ
In short: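 Disruption of the preformed MPP8–trimethyl-H3K9 peptide complex (both 50 nM, 30 min, RT) is measured after 30 min compound exposure, using AlphaScreen proximity beads; aurintricarboxylic acid titration serves as plate control.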

SMILES	Potency [1]	Potency [2]	Potency [3]	Potency [4]	Potency [5]	outcome [6]	outcome [7]	Potency [8]	outcome [9]	Potency [10]	Potency [11]	Potency [12]	Potency [13]	Potency [14]	Potency [15]	Potency [16]	Potency [17]	Potency [18]
CCCN1CCc2cccc3c2[C@H]1Cc1ccc(O)c(O)c1-3	inactive	inactive	inactive	inactive	inactive	inactive	inactive	12 µM (active)	inactive	23.8 µM (active)	–	–	–	–	–	–	–	–
C[C@H](Cc1ccc2c(c1)OC(C(=O)O)(C(=O)O)O2)NC[C@H](O)c1cccc(Cl)c1	inactive	–	inactive	–	inactive	inactive	–	–	–	inactive	inactive	inactive	inactive	inactive	inactive	inactive	inactive	inactive
O=[N+]([O-])c1cc(O)c(O)c([N+](=O)[O-])c1	inactive	–	inactive	–	inactive	inactive	inactive	–	inactive	inactive	inactive	–	inactive	inactive	–	inactive	inactive	inactive
Cc1sc2ccccc2c1CC1=NCCN1	inactive	–	inactive	inactive	inactive	–	inactive	inactive	inactive	inactive	inactive	inactive	inactive	inactive	–	inactive	–	inactive
Oc1ccc2c3c1O[C@H]1c4oc5ccccc5c4C[C@@]4(O)C(C2)N(CC2CC2)CCC314 (stereo not given in full)	inactive	inactive	–	–	inactive	–	inactive	inactive	–	inactive	–	7.94 µM (active)	inactive	inactive	–	–	–	inactive
CC(N)c1cccc(Cl)c1Cl (stereo not given)	inactive	–	inactive	–	inactive	inactive	inactive	–	–	inactive	inactive	inactive	–	inactive	inactive	inactive	inactive	inactive
NC(Cc1ccc(N(CCCl)CCCl)cc1)C(=O)O (stereo not given)	inactive	–	inactive	inactive	inactive	inactive	inactive	inactive	inactive	–	inactive	8.91 µM (active)	inactive	–	–	8.28 µM (active)	–	inactive
CN(C(=O)Cc1ccc(Cl)c(Cl)c1)C(CN1CCCC1)c1cccc(OCC(=O)O)c1 (stereo not given)	inactive	–	inactive	–	inactive	–	inactive	inactive	–	inactive	inactive	inactive	inactive	inactive	inactive	inactive	inactive	inactive
NCC(CP(=O)(O)O)c1ccc(Cl)cc1 (stereo not given)	inactive	–	inactive	inactive	inactive	–	inactive	inactive	inactive	inactive	inactive	inactive	inactive	–	inactive	inactive	inactive	–
CCCN(CCC)[C@H]1CCc2c(F)ccc(O)c2C1	inactive	–	inactive	–	inactive	inactive	inactive	inactive	inactive	inactive	inactive	inactive	inactive	inactive	2.94 µM (active)	2.94 µM (active)	inactive	inactive
CC1OC1P(=O)(O)O (stereo not given)	–	–	–	–	–	–	–	–	–	–	–	–	inactive	–	–	inactive	–	–
CC(=O)OCC1=C(C(=O)O)N2C(=O)[C@@H](NC(=O)CCC[C@@H](N)C(=O)O)[C@H]2SC1	inactive	–	inactive	inactive	inactive	–	inactive	–	inactive	inactive	inactive	–	–	inactive	–	–	inactive	inactive
N[C@@H](Cn1ccc(=O)[nH]c1=O)C(=O)O	inactive	–	inactive	inactive	inactive	–	inactive	inactive	–	inactive	inactive	–	–	inactive	–	–	inactive	–
Ic1ccccc1CNC1C2CCN(CC2)C1C(c1ccccc1)c1ccccc1 (stereo not given)	–	16.5 µM (active)	6.56 µM (active)	–	inactive	inactive	inactive	inactive	–	inactive	6.56 µM (active)	–	17.8 µM (active)	–	–	–	–	inactive
CCCCCCCCCCCCCC(=O)O[C@@H]1[C@@H](C)[C@@]2(O)[C@@H](C=C(CO)C[C@@]3(O)C(=O)C(C)=C[C@@H]23)C2C(C)(C)[C@@]21OC(C)=O (stereo not given in full)	–	–	–	inactive	inactive	inactive	inactive	–	–	inactive	–	–	–	–	11.7 µM (active)	–	–	inactive
CN1C2CCC1CC(OC(c1ccccc1)c1ccc(Cl)cc1)C2 (stereo not given)	–	–	–	–	–	–	–	–	–	–	–	8.91 µM (active)	–	–	–	6.57 µM (active)	–	–
NC(N)=Nc1ccc2[nH]c3c(c2c1)C[C@@]1(O)[C@H]2Cc4ccc(O)c5c4[C@@]1(CCN2CC1CC1)[C@H]3O5	–	–	inactive	inactive	–	–	–	–	inactive	–	inactive	0.891 µM (active)	–	–	–	inactive	–	31.6 µM (active) and 2.12 µM (active)
N#C/C(=C/c1ccc(O)c(O)c1)C(N)=S	inactive	–	inactive	–	inactive	inactive	inactive	–	–	–	inactive	–	–	inactive	–	–	2.99 µM (active)	–
CCCN1CCc2cc(O)cc3c2[C@H]1Cc1ccc(O)c(O)c1-3	–	–	–	inactive	inactive	inactive	inactive	3.01 µM (active)	–	–	–	–	–	–	–	–	–	11.9 µM (active)
COc1ccc2c(c1)/C(=C/c1cnc[nH]1)C(=O)N2	10.4 µM (active)	–	–	inactive	inactive	inactive	inactive	inactive	inactive	–	6.56 µM (active)	inactive	–	–	–	–	inactive	44.7 µM (active) and inactive
O=[N+]([O-])/C=C/c1ccc2c(c1)OCO2	–	inactive	2.07 µM (active)	inactive	inactive	inactive	inactive	–	–	7.52 µM (active)	–	–	–	–	–	–	–	–
CNC(=O)OCC[N+](C)(C)C	–	–	–	–	–	–	–	–	–	–	–	inactive	–	–	–	inactive	–	–
CCCn1c(C)c(C(=O)c2ccc3ccccc3c2)c2ccccc21	inactive	–	inactive	–	inactive	inactive	inactive	–	inactive	inactive	–	inactive	–	–	inactive	inactive	inactive	inactive
CC(=O)c1c(O)c(C)c(O)c(Cc2c(O)c3c(c(C(=O)/C=C/c4ccccc4)c2O)OC(C)(C)C=C3)c1O	inactive	–	inactive	–	18.9 µM (active)	inactive	inactive	–	inactive	2.12 µM (active)	inactive	–	–	inactive	–	14.7 µM (active)	–	–
CC(C)CC(NP(=O)(O)O[C@@H]1O[C@@H](C)[C@H](O)[C@@H](O)[C@H]1O)C(=O)NC(Cc1c[nH]c2ccccc12)C(=O)O (stereo not given in full)	–	–	–	–	–	–	–	–	–	–	–	inactive	inactive	–	inactive	inactive	inactive	inactive
N[C@@]1(C(=O)O)CC[C@@H](C(=O)O)C1	–	inactive	inactive	–	inactive	inactive	inactive	–	inactive	inactive	inactive	inactive	inactive	inactive	inactive	inactive	–	inactive
